Measured values taken from the supplement of paper PMC9262897, “Low-cost anti-mycobacterial drug discovery using engineered E. coli” (Nature Communications, 2022).
Counter-ions that a name gives are not always drawn. ± gives the standard deviation of the averaged measurements.

Tested on: E. coli TESEC Mtb Alr
Assay: growth (OD600 after 10 h); higher = more growth (less inhibition)
Settings: compound 0.1 mM
Description: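 TESEC Mtb Alr E. coli, or the Alr+ wild-type control, in 384-well plates with Prestwick library compounds at 0.1 mM and 1% DMSO, across arabinose induction levels of 1E3 to 1E7 nM. Growth is read as OD600 after 10 h at 37 °C in triplicate biological replicates.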

[1] = arabinose 1000 nM, raw OD600 reference: median of DMSO wells 0.294, cell-free background 0.041
[2] = arabinose 10000 nM, raw OD600 reference: median of DMSO wells 0.264, cell-free background 0.041
[3] = arabinose 100000 nM, raw OD600 reference: median of DMSO wells 0.201, cell-free background 0.041
[4] = arabinose 1000000 nM, raw OD600 reference: median of DMSO wells 0.193, cell-free background 0.041
[5] = arabinose 10000000 nM, raw OD600 reference: median of DMSO wells 0.146, cell-free background 0.041

Compound: NCC1(CC(=O)O)CCCCC1 [Gabapentin]
- growth [1]: 0.324 ± 0.013
- growth [2]: 0.281 ± 0.011
- growth [3]: 0.215 ± 0.021
- growth [4]: 0.184 ± 0.003
- growth [5]: 0.156 ± 0.0041

Compound: C1CCc2nnnn2CC1 [Pentylenetetrazole]
- growth [1]: 0.282 ± 0.018
- growth [2]: 0.275 ± 0.0089
- growth [3]: 0.233 ± 0.021
- growth [4]: 0.187 ± 0.0053
- growth [5]: 0.141 ± 0.007

Compound: CN1[C@@H]2CC[C@H]1C[C@@H](OC1c3ccccc3CCc3ccccc31)C2 [Deptropine citrate]
- growth [1]: 0.041 ± 0.0014
- growth [2]: 0.03993 ± 0.00025
- growth [3]: 0.043 ± 0.001
- growth [4]: 0.0411 ± 0.0015
- growth [5]: 0.04267 ± 0.00021

Compound: CN(C)C(=O)Oc1cc(OC(=O)N(C)C)cc(C(O)CNC(C)(C)C)c1 (stereo not given) [Bambuterol hydrochloride]
- growth [1]: 0.266 ± 0.04
- growth [2]: 0.273 ± 0.0062
- growth [3]: 0.232 ± 0.02
- growth [4]: 0.193 ± 0.006
- growth [5]: 0.141 ± 0.0068

Compound: O=C(CCCN1CCC2(CC1)C(=O)NCN2c1ccccc1)c1ccc(F)cc1 [Spiperone]
- growth [1]: 0.273 ± 0.019
- growth [2]: 0.276 ± 0.011
- growth [3]: 0.1711 ± 0.0014
- growth [4]: 0.169 ± 0.0073
- growth [5]: 0.149 ± 0.0039

Compound: O=C(NCNC(=O)NC1C(=O)NC(=O)N1CO)NC1C(=O)NC(=O)N1CO (stereo not given) [Imidurea]
- growth [1]: 0.2874 ± 0.0013
- growth [2]: 0.289 ± 0.0059
- growth [3]: 0.193 ± 0.036
- growth [4]: 0.231 ± 0.022
- growth [5]: 0.135 ± 0.0032

Compound: C[C@]12CC[C@H](O)C[C@@H]1CC[C@@H]1[C@@H]2CC[C@]2(C)C(=O)CC[C@@H]12 [Epiandrosterone]
- growth [1]: 0.12 ± 0.0055
- growth [2]: 0.107 ± 0.0061
- growth [3]: 0.0943 ± 0.0019
- growth [4]: 0.0694 ± 0.0019
- growth [5]: 0.0859 ± 0.0011

Compound: C[C@]12C[C@H]3S[C@H]3C[C@@H]1CC[C@@H]1[C@@H]2CC[C@]2(C)[C@@H](O)CC[C@@H]12 [Epitiostanol]
- growth [1]: 0.291 ± 0.012
- growth [2]: 0.281 ± 0.0097
- growth [3]: 0.144 ± 0.011
- growth [4]: 0.15 ± 0.013
- growth [5]: 0.136 ± 0.0072
